Env fusion inh = inhibitors of HIV-1 Env-driven cell-cell fusion, primary screen, HeLa-JRFL effector, CEM21 target cells, luciferase. 360,000 compounds, 1.1% hits. AID 651610, 2012. inhibition, % at 12.3 µM;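 active = mean replicate inhibition score of at least 50 and every replicate individually at or above 50; inconclusive = only one of the two criteria met; inactive = mean below 50 and not all replicates reaching 50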
esBAF inh = Bmi1 luciferase reporter increase in mESCs, primary screen, esBAF inhibitor project, mouse ES cells, Bmi1 luciferase knock-in, single point; 24 h; 100% = twice the neutral-well signal; reporter increase, % at 12.5 µM; 350,000 compounds, 2% hits; AID 602393, 2012; in the data active = activation above about 40%; inconclusive = no clear call, values can overlap the other calls;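 note: a rise in the Bmi1 reporter signal indicates esBAF inhibition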
MITF TRPM1 HTS = activators of MITF-driven TRPM1 promoter reporter, primary screen, cell-based, SK-MEL-5, luciferase, single point. SK-MEL-5 TRPM1-promoter luciferase, 24 h; % of positive control, neutral wells = 0. activation, % at 12.5 µM. 300,000 compounds, 0.75% hits;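 active = mean activation of at least 80% with every replicate also reaching 80%; inconclusive = mean reaches 80% but some replicate falls short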
Wnt bcat act = Wnt/beta-catenin pathway activators, primary screen, cell-based, plate reader, single point; activation, % at 9.35 µM; Wnt/beta-catenin reporter cell assay, activator; AID 743398, 2014; 300,000 compounds, 1.2% hits; in the data active = activation above about 30%, passing the limit was not always enough; inconclusive = no clear call, values can overlap the other calls
miR122 inh = miR-122 Renilla sensor signal increase in Huh7, primary screen, miR-122 inhibitor project, cell-based, single point, plate reader; activation (reporter increase), % at 12.5 µM; AID 602342, 2012; Huh7 miR-122 Renilla luciferase sensor, 48 h; neutral wells = 0, positive control = 100; 340,000 compounds, 0.3% hits;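 active = mean replicate activation score at least 90 and every replicate individually at or above 90; inconclusive = only one of the two criteria met; inactive = neither criterion met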;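 note: higher luciferase means less miR-122 activity so hits act as miR-122 inhibitors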
Numbers stand for hits; 0 = inactive; ? = inconclusive; - = not tested or not shown; [ ] = another dose, or the depositor's remark. Rows were chosen to be rich in hits. Some 3.4% of all compounds tested hit in one or more screens of this group.

SMILES	Env fusion inh	esBAF inh	MITF TRPM1 HTS	Wnt bcat act	miR122 inh
O=C(Nc1ccc(Cl)cc1)C1CCCN(C2=NS(=O)(=O)c3ccccc32)C1 (stereo unspecified)	70.4	0	0	0	0
Cc1ccc(S(=O)(=O)N2CCC(=O)N(CCOCc3ccc(C(F)(F)F)cc3)CC2)cc1	69	0	0	0	-
CC(C)NC(=O)Nc1ccc2c(c1)C(=O)N([C@H](C)CO)C[C@@H](C)[C@@H](CN(C)Cc1ccc3c(c1)OCO3)OCCCC[C@H](C)O2	0	0	-	-	0
C[C@H]1CCCCO[C@H](CN(C)S(=O)(=O)c2ccccc2)[C@@H](C)CN([C@@H](C)CO)C(=O)c2cc(NC(=O)Nc3ccc(C(F)(F)F)cc3)ccc2O1	0	0	-	-	0
Cc1csc2c(=O)sc(NC(=O)c3cccs3)nc12	0	-	-	0	0
O=C(NC1CCCCC1)c1cc(-c2ccc(O)cc2)on1	0	41.9	93.2	0	0
Cc1cc(NO)nc(-c2ccc(Br)cc2)n1	0	51	0	-	0
CCOC(=O)Cc1csc(NC(=O)Nc2ccc(Cl)cc2)n1	0	-	0	0	-
COCCNC(=O)C[C@@H]1C[C@H]2c3cc(NC(=O)Nc4ccccc4F)ccc3O[C@H]2[C@@H](CO)O1	0	0	-	-	0
Cc1ccccc1-c1cn(-c2ccccc2)c(=S)[nH]1	0	0	0	0	0
COc1ccc(-c2c(O)c(C#N)c(-c3ccccc3)n(-c3ccc(OC)cc3)c2=O)cc1	0	-	0	0	97
C1=C(c2cc3ccccc3cn2)CCCC1	0	79	97	50	0
C[C@@H]1CN([C@H](C)CO)C(=O)Cc2cc(NC(=O)Nc3ccc(C(F)(F)F)cc3)ccc2O[C@@H]1CN(C)C(=O)Nc1cccc2ccccc12	0	0	-	-	112[16.7 µM]
O=C(CN1CCOCC1)NCC[C@H]1CC[C@H](NC(=O)Nc2ccc(C(F)(F)F)cc2)[C@H](CO)O1	0	0	-	-	0
COc1ccc(NC(=O)c2ccccc2NC(=O)COc2ccccc2)cc1	0	-	0	-	0
Cc1ccc(-c2cc(N)n(-c3ccccc3)n2)cc1	0	-	93	-	0
C[C@H](CO)N1C[C@H](C)[C@@H](CN(C)Cc2ccc(-c3ccccc3)cc2)Oc2ccc(NS(C)(=O)=O)cc2CC1=O	0	0	-	-	0
CO[C@@H]1CN(C)C(=O)c2cc(NC(=O)c3cnccn3)ccc2OC[C@H](C)N(CCc2ccccc2)C[C@H]1C	-	0	-	-	-
Cc1ccc2c(c1)COc1c3ccc(C(=O)NCCO)cc3nn1-2	0	62	102	52	0
COCC(=O)Nc1ccc2c(c1)OC[C@H](C)N(Cc1cccnc1)C[C@@H](C)[C@H](OC)CN(C)C2=O	0	0	-	-	-
Cc1ccccc1OCc1nc2c3cnn(C)c3ncn2n1	0	66	-	0	0
C[C@@H]1CN([C@H](C)CO)C(=O)c2cccc(NS(=O)(=O)c3ccc(Cl)cc3)c2O[C@H]1CN(C)C(=O)Nc1cccc2ccccc12	0	0	-	-	0
COc1ccc(NC(=O)Nc2ccc3c(c2)C(=O)N([C@H](C)CO)C[C@H](C)[C@@H](CN(C)S(=O)(=O)c2ccc(OC)cc2)OCCCC[C@@H](C)O3)cc1	0	0	-	-	0
C[C@H]1CN([C@@H](C)CO)C(=O)c2cc(NC(=O)C3CCCCC3)ccc2O[C@@H]1CN(C)C(=O)Nc1ccc(C(F)(F)F)cc1	0	0	-	-	0
CSc1ncccc1C(=O)NC(C)CCc1ccccc1 (stereo unspecified)	0	0	0	0	0
SMILES	Env fusion inh	esBAF inh	MITF TRPM1 HTS	Wnt bcat act	miR122 inh
CCC(=O)Nc1ccc2c(c1)C(=O)N(C)C[C@@H](OC)[C@@H](C)CN(Cc1ccccn1)[C@H](C)CO2	0	0	-	-	0
CCOc1cc(-c2c(C#N)c(=O)[nH]c3c2c(C)nn3-c2ccc(F)cc2)ccc1O	57	-	0	-	0
COc1ccc(/C=N/Nc2nc(C)nc(N)n2)cc1	0	55	0	0	0
O=C(O)c1ccc(N/N=C/C2=Cc3ccccc3OC2)cc1	0	81	138	41	0
Nc1c(C(=O)Nc2ccc(F)cc2)sc(=S)n1-c1ccccc1F	0	54	0	0	0
CCS(=O)(=O)c1ncc(Cl)c(C(=O)Nc2ccc(S(=O)(=O)N3CCC(C)CC3)cc2)n1	64.8	0	0	0	0
Cc1cnc(C(=O)Nc2ccc(N3CCCCC3)cc2)cn1	0	-	91.6	0	-
O=C(CSc1nc2ccccc2c(=O)n1-c1ccccc1)N1CCc2ccccc2C1	-	-	0	-	0
Cc1cccc(COCC(CC(C)C)N2CCN(C(=O)c3ccc(C(F)(F)F)cc3)CCC2=O)c1 (stereo unspecified)	82.9	0	0	0	0
COCCNC(=O)C[C@@H]1CC[C@@H]2[C@H](COc3ccc(NC(=O)c4cnccn4)cc3C(=O)N2C)O1	-	0	-	-	0
Cc1ccc(N2Cc3ccccc3C2=O)cc1	0	0	0	0	0
CNC[C@H]1OCCCC[C@H](C)Oc2ccc(NS(=O)(=O)c3ccc(C)cc3)cc2C(=O)N([C@H](C)CO)C[C@@H]1C	0	0	-	-	0
O=C(Nc1ccc(Cl)cc1)c1csc([C@@H]2C[C@H](O)[C@@H](CO)O2)n1	0	0	-	0	0
Cc1nc(SCC(=O)N2CC(=O)Nc3ccccc32)nc(C)c1C	0	-	0	0	-
Cc1cccc(-c2cc(N)n(-c3ccccc3)n2)c1	0	54	87	0	0
ClCc1csc(-c2ccc(Cl)cc2)n1	-	-	0	-	0
O=C(C[C@@H]1C[C@H]2c3cc(NC(=O)C4CCC4)ccc3O[C@H]2[C@H](CO)O1)NCc1cccc(F)c1	0	0	-	-	0
Cc1ccc(C(=O)Nc2cc(Cl)ccc2OC(=O)c2ccc(C)cc2)cc1	0	-	-	-	-
Cc1noc(C)c1NC(=O)Nc1ccc2c(c1)CC(=O)N([C@H](C)CO)C[C@@H](C)[C@H](CN(C)C(=O)Nc1ccc(C(F)(F)F)cc1)O2	0	0	-	-	0
CN(C[C@H](Cc1ccccc1)N(C[C@H](CC1CCCCC1)N(CCc1ccccc1)N=O)N=O)N=O	67.3	0	0	0	-
O=C(N/N=C/C(Br)=C\c1ccccc1)c1cccs1	0	-	-	125.8	0
CN(C(=O)c1cc(-c2ccccc2)on1)C1CCCCC1	0	50.7	174.2	33.8	0
CC(C)c1ccc2c(c1)C1(NN=C(c3ccccc3)S1)C(=O)N2 (stereo unspecified)	-	87	0	0	0
COc1ccc(CNC(=O)c2ccc(C(C)(C)C)cc2)cc1	0	-	102	0	-
Cc1ccc(C(C)(C)NC(=O)C2CCC(=O)N(C3CCCCCC3)C2)cc1 (stereo unspecified)	0	74	0	0	0
SMILES	Env fusion inh	esBAF inh	MITF TRPM1 HTS	Wnt bcat act	miR122 inh
Cc1ccc(OCCSc2ncccn2)c(C)c1	0	0	153	0	0
CCNC(=O)c1cc2c(c(-c3cccc(-c4cccc(F)c4)c3)n1)[C@H](CCO)N([S@@](=O)C(C)(C)C)C2	0	0	-	-	-
CCc1nnc(NC(=O)C2CCCN(C(=O)c3ccc(Cl)cc3)C2)s1 (stereo unspecified)	0	50	0	0	-
CC(=Nc1ccc(C)cc1)c1sc2ccccc2c1O	0	-	0	46	-
COC(=O)CSC1=NS(=O)(=O)c2ccccc21	-	-	0	-	0
COc1ccccc1CNC(=O)C[C@H]1CC[C@H](NC(=O)CC2CC2)[C@@H](CO)O1	0	0	-	-	-
CCCCn1c(=O)[nH]c2nc3cc(N)ccc3nc2c1=O	0	-	0	0	0
CCCN(C)C[C@@H]1OCCCC[C@@H](C)Oc2ccc(NS(=O)(=O)c3ccc(C)cc3)cc2C(=O)N([C@H](C)CO)C[C@H]1C	0	-	-	-	0
Cc1cccc(NC(=O)c2sc3nc(-c4ccc(F)cc4)cn3c2C)n1	0	0	0	-	0

Screening results as filed in PubChem BioAssay.
